Bioassay records from PubChem.
Rows were chosen to be rich in hits. Some 11% of all compounds tested hit in one or more screens of this group.
HEK293 tox: HEK 293 cell cytotoxicity; HEK 293 viability, ATP luminescence (CellTiter-Glo), 48-72 h; Potency, µM (doses to about 115 µM), actives largely listed as inhibitors; 94,000 tested, 6.6% active; AID 1345083; note: nearly all actives have a fitted effect of over 60% in size
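ATP-coupled CellTiter-Glo luminescence served as viability read-out, recorded 10 min after reagent addition at room temperature. HEK 293 cells, 250 cells/well, had been incubated with pintool-transferred compound for 48 or 72 hr at 37 degree Celsius.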
hNpr1 antagonist: antagonists of human natriuretic peptide receptor Npr1 | P16066 | HEK293 hNpr1 GloSensor cGMP, ANP-stimulated luminescence | 76,000 tested, 1.6% active | Potency, µM (top dose mostly 46.3 µM), hits mostly inhibitors; calls by dose curve; note: nearly all actives have a fitted effect of over 60% in size
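Compound pre-incubated 30 min at room temperature on GloSensor-loaded HEK293 cells stably carrying hNpr1 and the pGS-40F cGMP biosensor. Stimulation uses hNppA at 0.1 nM final; luminescence is taken at baseline and 20 min post-agonist.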
FLuc inh-1: Photinus pyralis luciferase inhibition; purified P. pyralis luciferase, luminescence, biochemical; Potency, µM (doses to about 115 µM), most hits filed as inhibitors; 76,000 tested, 2.5% active; AID 1347043; note: nearly all actives have a fitted effect of over 65% in size
Target sequence (P08659 whole entry, looked up): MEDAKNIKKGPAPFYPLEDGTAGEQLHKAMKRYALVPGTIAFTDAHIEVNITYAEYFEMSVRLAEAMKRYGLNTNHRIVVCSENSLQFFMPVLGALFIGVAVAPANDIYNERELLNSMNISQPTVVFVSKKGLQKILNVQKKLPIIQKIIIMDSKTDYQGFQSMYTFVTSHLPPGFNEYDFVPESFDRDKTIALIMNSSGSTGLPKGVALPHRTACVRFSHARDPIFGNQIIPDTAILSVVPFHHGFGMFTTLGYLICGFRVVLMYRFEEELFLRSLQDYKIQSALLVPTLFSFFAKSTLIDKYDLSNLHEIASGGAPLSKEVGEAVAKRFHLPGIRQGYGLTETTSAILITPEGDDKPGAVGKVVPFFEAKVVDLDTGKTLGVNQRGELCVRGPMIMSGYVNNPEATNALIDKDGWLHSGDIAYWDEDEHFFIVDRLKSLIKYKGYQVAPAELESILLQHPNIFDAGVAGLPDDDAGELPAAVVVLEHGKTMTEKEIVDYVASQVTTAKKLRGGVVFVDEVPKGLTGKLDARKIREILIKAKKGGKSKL
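Cell-free enzyme assay, 10nM P. pyralis luciferase, luciferin and ATP each at 10uM. Inhibition profiled over a 6-point titration, read as luminescence.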
NIH3T3 tox: kills NIH 3T3 cells; 94,000 tested, 4.3% active; Potency, µM (titrated, usually from 96.7 µM), usual class: inhibitors; NIH 3T3 viability, CellTiter-Glo ATP luminescence, 48-72 h; note: nearly all actives have a fitted effect of over 55% in size
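Mouse fibroblast NIH 3T3 cells, 400 per well, received compound via pintool and were incubated for 48 or 72 hr prior to CellTiter-Glo ATP luminescence measurement.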
FLuc SDR no ATP: firefly luciferase binding stabilization, ATP absent | shares compounds with FLuc inh-1 | Purified FLuc-C-HiBiT, Nano-Glo HiBiT luminescence, no ATP | Potency, µM (top dose mostly 32.7 µM), most hits filed as activators | 1,300 tested, 7.8% active; note: nearly all actives have a fitted effect of over 55% in size
FLuc SDR ATP: binders stabilizing firefly luciferase, plus ATP; purified FLuc-C-HiBiT + ATP, HiBiT complementation luminescence; Potency, µM (series often up to 32.7 µM), hits mostly activators; shares compounds with FLuc inh-1; 1,300 tested, 8.7% active; AID 1963319;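 note: signal reports ligand binding via conformational change of the enzyme rather than luciferase catalysis; nearly all actives have a fitted effect of over 55% in size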
FLuc inh-2: blocks firefly luciferase enzymatic activity; shares compounds with FLuc inh-1; purified FLuc-C-HiBiT enzyme, luciferin luminescence; Potency, µM (doses to about 32.7 µM), hits mostly inhibitors; 1,300 tested, 42% active; note: nearly all actives have a fitted effect of over 70% in size
Numbers stand for hits; 0 = inactive; ? = inconclusive; - = not tested or not shown. Unless noted, calls come from the whole dose curve; as a rule, active = well fitted curve in the direction sought with a large enough effect; inconclusive = small, poorly fitted or top-dose-only effect, or another doubt; inactive = no such curve, though single readings can be large; an effect the other way counts as inactive or inconclusive.

SMILES	HEK293 tox	hNpr1 antagonist	FLuc inh-1	NIH3T3 tox	FLuc SDR no ATP	FLuc SDR ATP	FLuc inh-2
CSc1ccc(C(=O)Nc2ccc(-c3nc4ccccc4s3)c(O)c2)cc1	-	-	-	-	0	0	0
CN(C)C(=O)N1CCCN(c2ccc3nnc(-c4ccccc4)n3n2)CC1	0	-	-	?	-	-	-
Cn1cc(CN2CCNc3cc(Nc4cccnc4)ncc3C2)cn1	?	0	0	?	-	-	-
O=C(Nc1ccc(-c2nc3ccccc3s2)c(O)c1)c1ccccc1F	-	-	-	-	0	0	0
Cc1ccc(NC(=O)Nc2ccc(C)n(CC(=O)NC3CCCC3)c2=O)cc1	?	?	0.398µM	?	1.57µM	?	0.7µM
O=C(C1CCCN([S+](=O)([O-])c2cccs2)C1)N1CCC(c2nc3ncccc3[nH]2)C1 (stereo not drawn)	0	-	-	0	-	-	-
COc1ccc2cc(C3CN(C(=O)c4cccc(CO)c4)CCO3)ccc2c1 (stereo not drawn)	28.2µM	10µM	0.562µM	?	?	?	2.48µM
COC(=O)NC1CCN(c2ccc3nnc(C4CC4)n3n2)CC1	0	-	-	0	-	-	-
Cc1nn(-c2ccc(C(C)C)cc2)c(C)c1[C@@H]1C=C[C@@H](NC(=O)NC(C)C)C1	22.4µM	31.6µM	3.55µM	28.2µM	0	0	?
CNCC(=O)NC1CCCN(c2ccc(C(F)(F)F)cn2)C1 (stereo not drawn)	0	0	0	0	-	-	-
COCc1ccc2c(c1)c(OC(C)(C)C(=O)Nc1cccnc1)nn2Cc1ccccc1	?	0	0	?	-	-	-
COc1ccc(C(=O)N2CCCC(C(=O)N3CCCC3c3nc4ccncc4[nH]3)C2)cc1 (stereo not drawn)	0	-	-	0	-	-	-
CC(=O)NC1(C)CCN(Cc2cccc(-c3ccc4ccccc4c3)c2)C1 (stereo not drawn)	35µM	?	1.8µM	28µM	0	?	11µM
CC(=O)N1Cc2ccccc2CC2(CCCN(CC3CCCC3)C2)C1 (stereo not drawn)	0	-	-	0	-	-	-
CC(C)(C)c1nc(C(=O)N2CCCC2)n2ccncc12	0	-	-	0	-	-	-
COc1ccc(-c2ccnc(N[C@H]3CO[C@H]4[C@@H]3OC[C@@H]4NC(=O)NCc3ccccc3)n2)cc1	?	0	0	?	-	-	-
COc1ccc(NC(=O)Nc2ccc(C)n(CC(=O)N3CCCC(C)C3)c2=O)cc1 (stereo not drawn)	0	0	7.1µM	0	?	?	7.9µM
Cc1nn2c(c1-c1ccccc1[S+](C)(=O)[O-])N(C(=O)Cc1ccccc1)CCC2	0	0	0	?	-	-	-
O=C(c1ccco1)N1C[C@@H]2C(CN(CC#Cc3ccccc3)C3CC3)[C@@H]2C1 (stereo partly drawn)	?	0	0	?	-	-	-
COc1cccc(C(=O)N2CCC(N3C[C@H](O)C[C@H]3C(=O)NCc3cccc(C)c3)CC2)c1	0	0	0	0	-	-	-
COc1ccc(CC(=O)Nc2ccc(-c3nc4ccccc4s3)c(C)c2)cc1OC	-	-	-	-	0	0	0
Cn1cc(CN2CCc3nc(C(=O)Nc4ccccc4)oc3CC2)cn1	-	-	-	-	0	0	?
CC1CCc2nc3ncn(Cc4ccc(Cl)cc4)c(=O)c3cc2C1 (stereo not drawn)	-	-	-	-	0	0	0
O=C(C[C@@H]1CCNC[C@@H]1Cc1cc(CSc2ccccc2)on1)NCc1ccc(F)cc1	?	0	0	?	-	-	-
Cc1ccc(NC(=O)N[C@H]2C[C@@H](c3nc(-c4ccc(F)cc4)no3)N(C)C2)cc1	0	0	?	?	-	-	-
SMILES	HEK293 tox	hNpr1 antagonist	FLuc inh-1	NIH3T3 tox	FLuc SDR no ATP	FLuc SDR ATP	FLuc inh-2
CC(C)(Oc1nn(CC2CC2)c2ccc(CN3CCCC3)cc12)C(=O)NC1CCOCC1	-	-	-	-	0	0	0
O=C([C@@H]1C[C@@H](O)[C@H](O)[C@@H]2NC(=S)N(c3ccc4c(c3)OCO4)[C@@H]21)N1CCOCC1	0	0	5µM	0	0	?	?
Cc1ccc(NC(=O)N2CCCC(Cn3c(C4CC4)nc4cccnc43)C2)cc1C (stereo not drawn)	?	0	0	?	-	-	-
COc1ccc(C(=O)COC(=O)CCCC(=O)Nc2ccc(C(C)=O)cc2)cc1	-	-	-	-	0	0	?
Cc1ccccc1-c1noc(-c2ccc(N3CCCC3)c([N+](=O)[O-])c2)n1	-	-	-	-	0	?	?
Cc1cccc(NC(=O)N2CCc3c(C(=O)NC(C)(C)C)cccc32)c1	?	0	7.08µM	0	?	?	8.81µM
Cc1ccc(NC(=O)c2ncoc2-c2ccco2)cc1Cl	-	-	-	-	0	0	?
CC1CCN(c2ncnc3c2cnn3-c2ccccc2)CC1	-	-	-	-	0	?	6.2µM
COc1ccc(-c2ccc3ncc(Nc4cc(F)cc(N5CCOCC5)c4)n3n2)cc1OC	?	0	8.9µM	18µM	0	0	?
